Sampled rows, rich in hits. Any-hit rate of the full collection: about 1.4%.
Sa ugtP lethal = kills S. aureus RN4220 lacking UgtP | S. aureus RN4220 ugtP deletion, OD600 growth, 16 h | growth inhibition, % (test concentration not listed) | 330,000 compounds, 0.54% hits; in the data active = growth inhibition above about 68%
PrPC surface inh = inhibitors of human cell surface prion protein PrPC; P04156; TR-FRET read-out; inhibition, % at 13.8 µM; 370,000 compounds, 0.43% hits; AID 720596; in the data active = inhibition above about 24%
VHR inh abs = DUSP3 (human) phosphatase inhibition. 290,000 compounds, 0.52% hits. recombinant VHR phosphatase, pNPP absorbance. P51452. inhibition, % at 13.3 µM; in the data active = inhibition above about 50%
BJeLR lethal = BJeLR cell viability loss. BJeLR (HRASV12) viability, CellTiter-Glo ATP luminescence, 48 h. inhibition, % (concentration not given with the values). 300,000 compounds, 0.17% hits; in the data active = inhibition above about 50%
SARS 3CLpro inh = SARS-CoV 3CLpro protease inhibition | P0C6X7 | recombinant SARS-CoV 3CLpro, quenched FRET peptide cleavage | inhibition, % at 6 µM | 290,000 compounds, 0.14% hits | AID 1706; in the data active = inhibition above about 12%
RN4220 kill = kills Staphylococcus aureus RN4220 | AID 1259311 | S. aureus RN4220 growth, OD600, 16 h | inhibition, % (no concentration beside the values) | 330,000 compounds, 0.33% hits; in the data active = inhibition above about 85%
PrPC TRFRET cf = cell surface PrPC inhibition, TR-FRET confirmation. shares compounds with PrPC surface inh. cell surface PrPC level. inhibition, % at 13.8 µM. 1,500 compounds, 65% hits. AID 743200; in the data active = inhibition above about 25%
LD9 tox = kills or reduces viability of LD9 cells in PrPc counter-screen | shares compounds with PrPC surface inh | LD9 cells cytotoxicity, luminescence viability | inhibition, % at 13.8 µM | 1,500 compounds, 29% hits | AID 743201; in the data active = inhibition above about 9.5%
Numbers stand for hits; . = inactive; / = no result shown; ! = not confirmed by another sample.

SMILES	Sa ugtP lethal	PrPC surface inh	VHR inh abs	BJeLR lethal	SARS 3CLpro inh	RN4220 kill	PrPC TRFRET cf	LD9 tox
O=C(Nc1ccc(OC(F)F)cc1)Nc1cccc(C(F)(F)F)c1	90.1	34.8	.	.	.	.	.	21.6
CCOC(=O)c1sc(NC(=S)NC(=O)C2CCCC2)cc1C	.	26	.	.	.	.	56	.
O=C(NNc1ccc(-c2csnn2)cc1)c1cc(Cl)cc(Cl)c1	.	27	.	.	.	.	32	.
CCCCNC(=O)OC1CC2CCN3C(=O)CCC(C)(C)C(C1)C23 (centres undefined)	.	/	/	/	/	.	/	/
CC1CCCC(C)N1Cc1nc(Cc2ccccc2Cl)no1 (centres undefined)	.	/	/	/	/	.	/	/
O=c1[nH]c(C2CCN(S(=O)(=O)c3ccc(S(=O)(=O)NC4CC4)cc3)CC2)nc2c1nnn2Cc1ccccc1	.	.	.	.	.	.	/	/
CC(CNC(=O)c1cc(COc2ccc3ncccc3c2)on1)c1ccccc1 (centres undefined)	.	24.7	.	.	.	.	.	17.0
Cc1cccc(NC(=O)c2cc(S(=O)(=O)N3CCc4ccccc43)cn2C)c1C	.	44.2	.	.	.	.	.	.
CC(=O)c1ccc(Nc2nc(C(N)C3CCCCC3)cs2)cc1 (centres undefined)	/	29	/	/	/	/	39	.
N#CNC(=Nc1cccc(F)c1)SCc1ccccc1	.	31	.	.	.	.	.	.
N#Cc1ccc2nc(-c3ccc(CN4CCC(n5c(=O)[nH]c6ccccc65)CC4)cc3)c(-c3ccccc3)nc2c1	/	.	/	/	/	/	/	/
CC(O)C1C=CC=CC(=O)OC2CC3OC4C5OC5(C)C(O)CC4(COC(=O)C(O)C(C)CCO1)C2(C)C31CO1 (centres undefined)	/	92.1	/	/	/	/	98.7	40.1
CCOC(=O)CC1c2cc(C(F)(F)F)ccc2S(=O)(=O)N1Cc1ccccc1 (centres undefined)	.	/	/	/	/	.	/	/
O=S(=O)(C/C(=C/CO)S(=O)(=O)c1ccccc1)c1ccccc1	.	86	.	.	.	.	92	.
CCC1OC(=O)C(C)C(OC2C[C@@](C)(OC)C(O)C(C)O2)C(C)C(O[C@@H]2OC(C)CC(N(C)C)C2O)[C@](C)(O)CC(C)C(=NOCOCCOC)C(C)C(O)[C@]1(C)O (some centres undefined)	/	.	/	/	/	/	/	/
NC(=O)C1CC2(CC(c3cccc(NC(=O)C4CCC(=O)N4)c3)=NO2)CN1C(=O)c1ccc(Cl)cc1 (centres undefined)	.	/	/	/	/	.	/	/
COCCNC(=O)CSc1cc(-c2ccccc2)c2ccc(OC)cc2n1	.	33	.	.	.	.	37	.
N#CC(=Cc1ccc(N2CCOCC2)o1)C(=O)NCCc1ccccc1	.	/	/	/	/	.	/	/
CC[C@@H](C(=O)[C@@H](C)[C@@H](O)[C@H](C)CCc1ccc(C)c(O)c1C(=O)O)[C@H]1O[C@](CC)([C@H]2CC[C@](O)(CC)[C@H](C)O2)C[C@@H]1C	/	75	.	.	.	/	69	44
Cc1ccccc1OCC(=O)Nc1ccc(Cc2ccncc2)cc1	.	25	.	.	.	.	.	.
COc1ccccc1-n1cnnc1SCc1csc(-c2ccccc2)n1	.	.	.	/	.	.	/	/
O=C1C2C(C3CC3)N3C(=O)CN(Cc4ccccn4)C(=O)[C@@]3(Cc3ccccc3)C2C(=O)N1c1ccccc1 (some centres undefined)	.	/	/	/	/	.	/	/
N#CC(=Cc1ccc(O)cc1)C(N)=C(C#N)C#N	.	64	/	/	/	.	.	.
Cc1nn(Cc2ccc(Cl)cc2)c(C)c1NC(=O)c1cc(-c2ccco2)on1	.	32	.	.	.	.	31	.
FC(F)(F)c1nnc2c(Sc3ccccc3)nc3ccccc3n12	.	.	.	.	.	.	/	/
SMILES	Sa ugtP lethal	PrPC surface inh	VHR inh abs	BJeLR lethal	SARS 3CLpro inh	RN4220 kill	PrPC TRFRET cf	LD9 tox
CN(CC(=O)Nc1cccc(S(=O)(=O)N2CCOCC2)c1)CC(=O)Nc1ccc(Cl)c(C(F)(F)F)c1	.	25	/	.	/	.	.	.
C=C(C)C(=O)Nc1cccc(C2=NOC3(C2)CC(C(N)=O)N(C(=O)CCCCC)C3)c1 (centres undefined)	.	/	/	/	/	.	/	/
CN(C)C(=O)CSc1ncnc2scc(-c3ccccc3)c12	.	.	.	.	.	.	/	/
O=C(C=Cc1ccc([N+](=O)[O-])cc1)NC1CC2CCC1C2 (centres undefined)	.	/	/	/	/	.	/	/
COc1ccc(-c2cc(NCCc3ccncc3)n3ncnc3n2)cc1	.	106	.	.	.	.	.	.
Nc1nnc(-c2ccncc2)s1	.	.	.	.	.	.	/	/
O=C(CSc1ncnc2ccccc12)Nc1cccc(S(=O)(=O)N2CCCC2)c1	.	70	.	.	.	.	73	.
Cc1nn(Cc2ccc(Cl)c(Cl)c2)c(C)c1NC(=O)c1cc(-c2ccco2)on1	.	38	.	.	.	.	31	.
CC1CN(C(C)CO)C(=O)c2cccc(N(C)C)c2OC1CN(C)C(=O)NC1CCCCC1 (centres undefined)	.	/	/	/	/	.	/	/
Cc1cc(OCc2ccccc2)ccc1/C(O)=C1/C(=O)C(=O)N(Cc2cccnc2)C1c1ccncc1 (centres undefined)	.	34	.	.	.	.	54	.
Cc1ccccc1C(=O)NN1C(=O)CSC1=S	.	34	.	.	.	.	.	.
CC(=O)c1sc(NC(=O)C(C)C)nc1C	.	33	.	.	.	.	35	.
CCOC(=O)CC1c2ccc(C(F)(F)F)cc2S(=O)(=O)N1Cc1ccccc1 (centres undefined)	.	/	/	/	/	.	/	/
COc1cccc(N2CC(O)=C(c3nc4ccccc4s3)C2=N)c1	.	92	.	.	.	.	88	.
NCCCn1c(C(=O)c2cc(Cl)c(N)c(Cl)c2)c2ccccc2[n+]1[O-]	.	.	/	.	/	.	/	/
O=C1NN(c2ccccc2)C(=O)/C1=C/c1ccc(-c2ccc(C(=O)O)cc2)o1	.	.	.	.	.	.	/	/
Cc1cc(-c2ccccc2)n2ncnc2n1	.	28	.	.	.	.	.	.
Cc1onc(-c2ccccc2Cl)c1C(=O)OCC(=O)N1CCCc2ccccc21	.	30.5	.	.	.	.	.	.
Cc1cc2sc(C(=O)O)c(C)c2s1	.	30.1	.	.	.	.	41.6	.
O=C(Nc1ccccc1)C1=CC(c2coc3ccccc3c2=O)CC(OCc2ccc(CO)cc2)O1 (centres undefined)	.	/	/	/	/	.	/	/

Screens: PubChem BioAssay, several laboratories
